# Records with an inconclusive call do not appear. Activity calls are given as the source filed them. How the source made its calls: active means hit-call score of the fitted dose curve at least 0.9, where 1 is the maximum; inconclusive means response in the unintended direction; inactive means score below 0.9.
# Molecular target: human Ephrin type-B Receptor 2 (EphB2), EPHB2 (gene 2048) (UniProt P29323)
# Test: NVS_ENZ_hEphB2: NovaScreen (NVS) Enzymatic Assay for human Ephrin type-B Receptor 2 (EphB2) (AID 2283156)
# Description: NVS_ENZ_hEphB2 is a biochemical, single-readout assay that uses extracted gene-proteins in a cell-free assay. Measurements were taken 1 hour after chemical dosing in a 384-well plate.NVS_ENZ_hEphB2 is one of one assay component(s) measured or calculated from the NVS_ENZ_hEphB2 assay. It is designed to make measurements of enzyme activity, a form of enzyme reporter, as detected with fluorescence intensity signals by Fluorescence and electrophoretic mobility shift technology.Data from the assay component NVS_ENZ_hEphB2 was analyzed into 1 assay endpoint. This assay endpoint, NVS_ENZ_hEphB2, was analyzed in the positive analysis fitting direction relative to DMSO as the negative control and baseline of activity. Using a type of enzyme reporter, loss-of-signal activity can be used to understand changes in the enzymatic activity as they relate to the gene EPHB2. Furthermore, this assay endpoint can be referred to as a primary readout, because this assay has produced multiple assay endpoints where this one serves a enzymatic activity function. To generalize the intended target to other relatable targets, this assay endpoint is annotated to the kinase intended target family, where the subfamily is receptor tyrosine kinase.
# Binding assays used specific radioligands (tritiated, iodinated) with non-radioactive competitive displacement ligands in agonist or antagonist protocols (as indicated) and various reference compounds and inhibitors to titrate specific binding to receptors and transporters. Most enzyme assays (CYPs, kinases, phosphatases, proteases, HDACs) used recombinant protein and specific substrates (fluorescence mostly, some colorimetric and radioactive) and inhibitors, followed by a biochemical separation of substrate and product. All assays for the biochemical HTS were initially run in duplicate at a single concentration (10 uM for CYP450 assays and 25 uM for all others). Assay-chemical combinations meeting a pre-defined threshold (e.g., 30% inhibition and other criteria defined below) were then run in singleton concentration-response format with maximum concentration of 20 uM for CYPs and 50 uM for all others. Each assay was run with positive and negative controls, and concurrent controls on every plate. The follow-up (secondary) screen tested active chemical-pairs in concentration series, as well as a few additional assays not tested in the primary screen, some selected negative inactives, and several cases re-run in the concentration series for confirmatory purposes.
# Chain of human Ephrin type-B Receptor 2 (EphB2), EPHB2 (gene 2048) (P29323 whole entry, looked up): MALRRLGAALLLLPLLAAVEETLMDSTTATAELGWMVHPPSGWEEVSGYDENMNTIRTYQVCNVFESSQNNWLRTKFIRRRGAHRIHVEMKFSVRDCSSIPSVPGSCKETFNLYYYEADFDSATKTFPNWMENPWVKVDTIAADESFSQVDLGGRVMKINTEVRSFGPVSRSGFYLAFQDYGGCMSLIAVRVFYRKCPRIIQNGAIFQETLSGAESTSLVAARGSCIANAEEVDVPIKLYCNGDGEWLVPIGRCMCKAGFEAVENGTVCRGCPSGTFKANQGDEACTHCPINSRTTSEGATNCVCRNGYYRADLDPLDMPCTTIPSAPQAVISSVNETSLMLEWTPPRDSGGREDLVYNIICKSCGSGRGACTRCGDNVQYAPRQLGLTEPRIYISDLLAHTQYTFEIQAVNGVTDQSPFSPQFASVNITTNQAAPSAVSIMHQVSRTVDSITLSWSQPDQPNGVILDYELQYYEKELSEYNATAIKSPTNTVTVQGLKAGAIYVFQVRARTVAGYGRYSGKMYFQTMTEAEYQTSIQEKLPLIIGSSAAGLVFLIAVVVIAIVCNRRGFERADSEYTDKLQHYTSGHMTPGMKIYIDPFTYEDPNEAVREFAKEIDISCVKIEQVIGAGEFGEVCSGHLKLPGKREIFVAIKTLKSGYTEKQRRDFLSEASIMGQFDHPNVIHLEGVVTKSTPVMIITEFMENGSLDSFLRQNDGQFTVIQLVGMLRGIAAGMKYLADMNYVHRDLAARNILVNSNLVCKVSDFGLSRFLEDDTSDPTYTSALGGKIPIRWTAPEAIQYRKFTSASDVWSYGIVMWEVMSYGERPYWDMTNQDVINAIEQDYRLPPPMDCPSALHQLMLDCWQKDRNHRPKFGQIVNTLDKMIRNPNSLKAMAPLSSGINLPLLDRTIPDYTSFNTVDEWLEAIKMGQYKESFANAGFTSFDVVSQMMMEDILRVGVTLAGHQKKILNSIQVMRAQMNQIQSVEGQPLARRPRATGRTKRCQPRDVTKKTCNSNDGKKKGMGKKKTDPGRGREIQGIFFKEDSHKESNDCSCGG
Compound,outcome,AC50
Cc1[nH]nc2c1N=C(c1ccccc1Cl)c1cc([N+](=O)[O-])ccc1N2,inactive,
CC(C)(c1ccc(O)cc1)c1ccc(O)cc1,inactive,
COc1cc(C(=O)NC2CCN(C)CC2)ccc1Nc1ncc2c(n1)N(C1CCCC1)CC(F)(F)C(=O)N2C,inactive,
Clc1nc(Cl)c(Cl)c(Cl)c1Cl,inactive,
CCCCCCC(C)OC(=O)COc1nc(F)c(Cl)c(N)c1Cl (stereo unspecified),inactive,
COCCO,inactive,
CCCCCCCC/C=C\CCCCCCCC(=O)OC[C@@H](O)[C@H]1OC[C@H](O)[C@H]1O,,6.52 µM (active)
CCOC(=O)CC(CC(=O)OCC)(OC(C)=O)C(=O)OCC,inactive,
Cc1ccc(N)cc1O,inactive,
Oc1ccc(C(c2ccc(O)cc2)C(Cl)(Cl)Cl)cc1,inactive,
CN(C)C(=O)NC1(c2ccccc2)CCN(CCC[C@]2(c3ccc(Cl)c(Cl)c3)CCCN(C(=O)c3ccccc3)C2)CC1,inactive,

# From PubChem BioAssay (EPA / NIEHS)
